# Screen size: about 65,000 compounds; about 2,100 (3.2%) showed an effect of 50% or more. The median lay at about -52%. The sample holds strong results, similar compounds and a random draw of the others, so the mix is not that of the screen.
# Tested on: Plasmodium falciparum
# Assay: Screen against P. falciparum Asexual Blood Stage (ABS), at 5uM
# Format: functional, Dd2
# Settings: tested at 5 uM
row,Structure (SMILES),INHIBITION [%]
1,CCc1c(C)nc2cc(C3CCN(Cc4ccc(F)cc4)C3)nn2c1O (stereo not drawn),14.3
2,Cc1noc(C)c1CN1CCC2(CC1)CN(c1ccccn1)CCO2,30
3,Cc1ncsc1C(=O)N1CCN(CCC(C)C)CC1,-64.6
4,CC(C)N(CCNc1nc(C2CCCC2)nc2c1cnn2C)C(C)C,58.6
5,CN1CCN(Cc2ccc(Cl)cc2)CC1C(=O)O (stereo not drawn),-94.1
6,CCSc1ncc(-c2cc(C3CC3)nc(N)c2C#N)cn1,4.79
7,O=C1N(Cc2ccccc2F)CCCC12CCN(C1CCSCC1)C2 (stereo not drawn),34.2
8,COc1cccc(CNCC2CCN(CC(C)O)CC2)c1OC (stereo not drawn),-2.28
9,O=C(NCCn1cccn1)c1ccn(-c2cccc(F)c2)n1,-67.5
10,c1ccc(OCC2CC2)c(CNC2CCc3ncnn3C2)c1 (stereo not drawn),51.2
11,O=C(N1CCc2ccccc2CC1)C1(O)Cc2ccccc2C1,58.7
12,CCC(C(=O)Nc1ccc(-c2nc(C)n[nH]2)cc1)N1CCCC1=O (stereo not drawn),-34.4
13,Cn1cc(C2CCCN2C(=O)CCCc2ccccn2)cn1 (stereo not drawn),-94.3
14,C=Cn1ncc(CN2C[C@@H]3CCCN3C[C@@H]2Cc2ccccc2)c1C,25.8
15,COc1ccc(C)cc1NC(=O)Nc1cnc(N2CCCC2)nc1,-26.2
16,C[C@@H]1CN(C(=O)c2nc3ccc(Cl)cn3c2-c2ncc[nH]2)C[C@H](C)O1,49.4
17,CCS(=O)(=O)N1CCc2nc(N3CCCC3)nc(N(C)C)c2CC1,-19.4
18,CC(C(=O)N1CCCN(Cc2ccc(C#N)cc2)CC1)n1ccnc1 (stereo not drawn),-20.3
19,CC(C)(C)c1nc(CN(CCC2CCCCC2)CC(N)=O)no1,-85.5
20,CC(C)CC(C)NCc1cccnc1N1CCOCC1 (stereo not drawn),60.8
21,CCc1ccc(C2CC(=O)Nc3c2c(=O)[nH]n3C(C)C)cc1 (stereo not drawn),-113
22,COCC1Cn2nnc(-c3cnn(C)c3)c2CN1Cc1cccs1 (stereo not drawn),59.2

row,Structure (SMILES),INHIBITION [%]
1,COCCN1C[C@@H]2CC[C@H]1CN(C(=O)c1ccc(Cl)cc1)C2,-61.5
2,CN(C)CC1CN(Cc2nc(-c3cccnc3)no2)CCO1 (stereo not drawn),-51.1
3,Cn1cc(C(=O)NCCc2ccc(OC3CCCC3)cc2)ccc1=O,-53.4
4,c1ccc(OCc2ccncc2)c(CNC2CCc3ncnn3C2)c1 (stereo not drawn),-32.4
5,CC(=O)N1CCO[C@@H]2CN(S(=O)(=O)c3ccccc3F)C[C@@H]2C1,-67.6
6,Cc1nc(C)n(CC2CCCN2Cc2coc(-c3cccs3)n2)n1 (stereo not drawn),-63.6
7,CCN(CC)Cc1ccc(C(=O)NC2CCc3cc(Br)ccc32)o1 (stereo not drawn),47.7
8,Cc1ccc(NC2CCN(C(=O)c3cccc4[nH]ncc34)CC2)nn1,-12.4
9,Cc1nc(COC[C@H]2CCC[C@]23CN(C2CCOC2)CCO3)cs1 (stereo partly drawn),-51.5
10,CCn1ccnc1CN1CCN(C(C)C(=O)N2CCCC2)CC1 (stereo not drawn),-81.3
11,CC(C)c1cc(CN(C)C(=O)C(C)N2CCc3ccccc3C2)no1 (stereo not drawn),-28.5
12,CNC(=O)N1CCC2(CC1)c1ncc(-c3cccc(F)c3)n1CCN2C,-74
13,CCCc1cc(C(=O)NC(COC)c2ccnn2C)no1 (stereo not drawn),4.52
14,Cc1cc(C)c(CNC(=O)NCCC2CCCO2)c(=O)[nH]1 (stereo not drawn),20.5
15,CSC(C)(C)CNC(=O)NC1CCN(CC=C(C)C)CC1,-10.7
16,CCCc1cc(N2CCC(NCC3(O)CCCCC3)CC2)nc(C)n1,8.94
17,CC(C)c1ncc2c(n1)CN(CC(=O)Nc1ccc(Cl)cn1)CC2,-65.1
18,CN(Cc1ccco1)C(=O)C1CCCc2ccccc21 (stereo not drawn),-142
19,CN(C)[C@H]1CCCCN(Cc2ccccc2Cn2cccn2)C1,51
20,COCc1cc(O)nc(C2CCCN(Cc3ccc(OC)cc3)C2)n1 (stereo not drawn),-29.3
21,Cc1csc2c(N3CCC(NCCCc4ccncc4)CC3)ncnc12,64.6
22,COc1ccc(CN2CCCCC2c2n[nH]cc2-c2cc(C)no2)cc1 (stereo not drawn),35.5

row,Structure (SMILES),INHIBITION [%]
1,N#Cc1cccnc1OC1CCN(S(=O)(=O)c2c(F)cccc2F)CC1,-88.3
2,Cc1ccc(CN2CC[C@@H](O)[C@@H]2Cc2ccccc2)o1,51.6
3,O=C(c1ccsc1)N1C[C@@H]2OCCN(CCN3CCCC3)[C@@H]2C1,-116
4,CC(C)(C)c1nc(CN2CCCN(Cc3cccs3)CC2)no1,30.6
5,Cc1nc(C)n(CC2CCCN2Cc2nnc(-c3ccco3)o2)n1 (stereo not drawn),-53.7
6,O=C(c1ccc(COc2ccc(Cl)cc2)o1)N1N=CCC1(O)C(F)(F)F (stereo not drawn),-121
7,CN(C)C1CC2(CCN(C(=O)C3(C#N)CC3)CC2)c2ccccc21 (stereo not drawn),-28.5
8,N#Cc1ccc(N2CCCC3(CCC(=O)N3CC3CC3)CC2)nc1 (stereo not drawn),-26.4
9,O=C(NCCc1cccs1)[C@H]1CO[C@H]2CCN(C3CCC3)C[C@H]2C1,-9.07
10,CC(=O)c1ccc(OCC(=O)NS(=O)(=O)c2ccc(C)s2)cc1,-93.5
11,CCSc1ncc(-c2cc(C3CCC3)nc(N)c2C#N)cn1,-28.9
12,CNC(=O)c1cn[nH]c1C1(C)CCCN(Cc2ccccc2OC)C1 (stereo not drawn),31.1
13,COCCC(=O)NC1CCN(CC2(c3cccc(F)c3)CCCC2)CC1,69.1
14,O=C(NCCN1CCCCC1)c1scnc1Cl,-130
15,CC(C)CN1CCn2c(nc3cc(C(=O)NC(C)C)ccc32)C1,-53.7
16,COc1ccc2[nH]cc(-c3ccnc(NC4CCCC4)n3)c2c1,58.8
17,Cn1cc(CN2CC[C@@H]3[C@@H]2CCN3Cc2ccc3c(c2)OCO3)cn1,-88.4
18,COc1cc2c(cc1CNC(=O)C(C)n1ccnc1C(C)C)CCC2 (stereo not drawn),60.2
19,CCOc1ccc(Cl)cc1CNCCCn1ccnc1,52.8
20,CC(C)(C)[S+]([O-])CCNC(=O)c1ccc(Cl)c2cccnc12 (stereo not drawn),-46.8
21,COCCn1cncc1Cn1cccc(C(F)(F)F)c1=O,-90.4
22,CC(CNC(=O)c1ccc(=O)[nH]n1)N1CCc2ccccc21 (stereo not drawn),-120

row,Structure (SMILES),INHIBITION [%]
1,Cn1ccnc1C(=O)N[C@@H]1CN(CC2CCOCC2)[C@@H]2CCCO[C@@H]21,-60
2,CCC(CN1CCOCC1)n1cncc1-c1ccc2c(c1)CCCN2C (stereo not drawn),31.4
3,CCc1cc(=O)n(CC(=O)N2CCC(C)CC2)c(-c2ccccc2)n1,-53.5
4,COc1cc(CNCc2ccnc(N3CCCC3)c2)cc(OC)c1,61.5
5,COc1ccc2c(c1)ncn2C[C@]1(O)CCCN2CCCC[C@@H]21,-42.3
6,CCc1ccc(C(=O)N2CC[C@H](Oc3cccnc3C)[C@@H](O)CC2)cc1,-41
7,CN1CCCN(c2ccc(F)cc2CNC(=O)c2cccnc2)CC1,-51.5
8,COCCN1CC[C@@H](OC)[C@@H]1Cc1ccccc1,1.53
9,CN1CCN(S(=O)(=O)c2cccnc2)c2cnccc21,-111
10,Cc1nc(C2(O)CCCNCC2)sc1CCOc1ccc(Cl)cc1 (stereo not drawn),61
11,CCc1nc(C2CCCN2CCS(=O)(=O)c2ccccc2)no1 (stereo not drawn),60
12,Cc1ccc(N2CCC3(CCN(Cc4ccccn4)CC3)CC2)nn1,-21.1
13,Cc1c(C(C)NC(=O)N2CCN(C3CCCC3)CC2)cnn1C (stereo not drawn),-70.2
14,c1cncc(CN2CC[C@@H]3[C@@H]2CCN3Cc2ccc3c(c2)OCO3)c1,59.5
15,Cc1nccn1CCC1CCCCN1Cc1ccncc1 (stereo not drawn),-88.5
16,CN1CCN(c2ccc(Br)cc2NC(=O)c2ccco2)CC1,53
17,Cc1cc(C(=O)N2CCc3nc(N4CCOCC4)nc(C)c3C2)c(C)o1,-39.6
18,Cc1ccc(S(=O)(=O)N2CCC(O)(CN(C)C)C2)cc1 (stereo not drawn),52
19,Cc1nc(CN2CCC(c3nc4cc(Cl)ccc4o3)CC2)oc1C,-53.1
20,CC(C)NC(=O)Nc1ccc(-c2nc(C(C)C)no2)cc1,-60.3
21,CN(C)[C@@H]1C[C@@H](CO)N(C(=O)Nc2cccc(F)c2F)C1,-46.8
22,CN1CC(c2ccccc2)CC2(CCN(CC(=O)N(C)C)CC2)C1 (stereo not drawn),53.8

row,Structure (SMILES),INHIBITION [%]
1,Cn1nc(COc2cccnc2)c2c1CCN(c1ncccn1)C2,-42.9
2,Oc1cc(CCC2CCCCN2)cc(-c2cccnc2)c1 (stereo not drawn),69
3,COCCCNC(=O)c1cc(C(C)C)nc(N2CCCC2)n1,-93.7
4,CCN1CCC(CNC(=O)c2cc(Cl)c[nH]2)CC1,-108
5,COC(=O)NCC(=O)N1CCC(c2cc3ccccc3[nH]2)CC1,-109
6,N[C@@H]1c2ccccc2C2(CCN(c3cccc(C(F)(F)F)n3)CC2)[C@H]1O,-35.9
7,Cc1nccc(N[C@H]2CN(CCS(C)(=O)=O)C[C@@H]2C2CC2)n1,-88.4
8,COCC(=O)Nc1ccnc(OCCN(C)C)c1,-59.7
9,Cc1ccc(C(=O)NCCCNS(C)(=O)=O)cc1-n1cccc1,-137
10,CCCNC(c1ccc(F)cc1)c1cccnc1 (stereo not drawn),35.6
11,CCc1ccc(CN(Cc2ccco2)C(C)C(C)C)nc1 (stereo not drawn),-199
12,COCCC1CN(c2nc(-c3ccccc3)nc3c2CCNC3)CCO1 (stereo not drawn),-21.7
13,c1cc(-c2nc3c(c(NCCc4c[nH]cn4)n2)CCNCC3)ccn1,-225
14,COCC(=O)N[C@@H]1CN(Cc2ccc3c(c2)OCCO3)C[C@H]1O,-66.5
15,CC(C)(C)NS(=O)(=O)c1ccccc1CNCc1cccc(O)c1,56.9
16,CN1CCC2(COCCN(Cc3cccc(C#N)c3)C2)C1 (stereo not drawn),57
17,CCc1nc(NCCCn2cccn2)c2c(n1)c(C)nn2CC,-75.8
18,O=C(Nc1cccnc1)NC1CCN(c2ccccc2OC(F)F)C1 (stereo not drawn),16
19,O=C(Nc1ccc(F)cc1)N1C[C@@H]2CC[C@H]1CN(Cc1cccnc1)C2,-74.3
20,CN(C)C(=O)CN1C[C@H]2CC[C@@H](C1)N(C(=O)CCn1cncn1)C2,-87.6

# — ChEMBL document CHEMBL4513216, “Probing the Open Global Health Chemical Diversity Library for Multistage-Active Starting Points for Next-Generation Antimalarials” (ACS Infect Dis, 2020)
